Experiment in all cases: DAPPL (digital affinity profiling via proximity ligation, sequencing); 10 mM Tris-HCl pH 7.5, 50 mM NaCl, 1 mM DTT, 4% glycerol, room temperature, 30 min; GST-TFs on glutathione beads, 16-mer random dsDNA library, 0.1% formaldehyde crosslink after washing; high values mean tight binding
In assay [1] the target is T1, FLI1 (Homo sapiens, UniProt Q01543 1-452).
T1 sequence: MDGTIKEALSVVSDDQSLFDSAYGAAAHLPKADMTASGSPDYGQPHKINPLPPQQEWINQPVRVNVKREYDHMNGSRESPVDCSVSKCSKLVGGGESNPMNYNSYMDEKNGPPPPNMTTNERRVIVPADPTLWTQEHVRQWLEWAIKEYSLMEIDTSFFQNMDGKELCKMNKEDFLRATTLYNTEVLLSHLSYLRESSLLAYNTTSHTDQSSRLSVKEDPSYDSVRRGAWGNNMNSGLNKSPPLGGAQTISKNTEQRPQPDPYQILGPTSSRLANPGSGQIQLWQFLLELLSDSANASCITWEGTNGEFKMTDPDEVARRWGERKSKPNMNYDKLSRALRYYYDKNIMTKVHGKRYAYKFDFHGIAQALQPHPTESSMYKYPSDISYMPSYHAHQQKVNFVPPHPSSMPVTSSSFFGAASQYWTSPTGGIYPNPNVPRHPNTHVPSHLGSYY
Conditions: protein: recombinant; tags: N-terminal GST; dsDNA, one strand shown. A digest of the protocol: (§1)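 Pools of DNA-barcoded human transcription factors, expressed in yeast as GST fusions on glutathione beads and combined with a tag-only sample, were incubated with 200 nmole of a 16-mer random double-stranded DNA library. Incubation took 30 min at room temperature in Tris/NaCl/DTT/glycerol buffer and was followed by washing, 0.1% formaldehyde crosslinking, proximity ligation (BsaI/T4 ligase, 1 h, 37 °C), PCR amplification and sequencing on an Illumina NextSeq500. Binding signal is the ratio of a hexamer's read frequency for a factor to its frequency for the tag-only sample.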

In assay [2] the target is T2, ELK1 (Homo sapiens, UniProt P19419 1-428).
T2 sequence: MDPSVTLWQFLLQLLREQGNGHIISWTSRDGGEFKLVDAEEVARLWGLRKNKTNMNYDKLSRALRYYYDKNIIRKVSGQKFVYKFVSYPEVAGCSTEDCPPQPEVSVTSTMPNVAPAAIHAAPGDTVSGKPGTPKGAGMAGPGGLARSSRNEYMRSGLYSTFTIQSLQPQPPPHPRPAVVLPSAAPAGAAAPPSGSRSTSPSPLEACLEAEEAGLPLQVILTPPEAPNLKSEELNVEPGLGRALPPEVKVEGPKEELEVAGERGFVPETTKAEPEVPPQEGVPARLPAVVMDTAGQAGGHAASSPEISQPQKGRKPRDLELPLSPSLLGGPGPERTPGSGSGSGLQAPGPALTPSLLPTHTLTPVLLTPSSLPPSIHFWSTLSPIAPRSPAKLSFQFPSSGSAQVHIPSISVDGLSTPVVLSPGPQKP
Conditions: protein: recombinant; tags: N-terminal GST; dsDNA, one strand shown. Summed up: as §1

Assay [3] addresses T3, GABPA (Homo sapiens, UniProt Q06546 1-454).
T3 sequence: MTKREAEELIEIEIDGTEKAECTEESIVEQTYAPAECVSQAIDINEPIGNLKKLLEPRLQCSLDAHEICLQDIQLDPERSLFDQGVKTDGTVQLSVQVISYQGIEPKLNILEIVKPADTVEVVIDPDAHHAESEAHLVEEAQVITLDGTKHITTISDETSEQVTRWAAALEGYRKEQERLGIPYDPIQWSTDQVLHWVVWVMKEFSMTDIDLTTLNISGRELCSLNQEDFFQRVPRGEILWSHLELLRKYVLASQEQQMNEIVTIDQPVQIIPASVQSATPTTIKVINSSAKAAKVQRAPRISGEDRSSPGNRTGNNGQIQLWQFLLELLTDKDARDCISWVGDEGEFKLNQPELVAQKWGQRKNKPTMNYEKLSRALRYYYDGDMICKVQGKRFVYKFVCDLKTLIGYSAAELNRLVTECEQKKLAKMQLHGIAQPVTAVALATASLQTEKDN
The following applies: protein: recombinant; tags: N-terminal GST; dsDNA, one strand shown. Summed up:
as §1

The target of assay [4] is T4, ERG (Homo sapiens, UniProt P11308 1-479).
T4 sequence: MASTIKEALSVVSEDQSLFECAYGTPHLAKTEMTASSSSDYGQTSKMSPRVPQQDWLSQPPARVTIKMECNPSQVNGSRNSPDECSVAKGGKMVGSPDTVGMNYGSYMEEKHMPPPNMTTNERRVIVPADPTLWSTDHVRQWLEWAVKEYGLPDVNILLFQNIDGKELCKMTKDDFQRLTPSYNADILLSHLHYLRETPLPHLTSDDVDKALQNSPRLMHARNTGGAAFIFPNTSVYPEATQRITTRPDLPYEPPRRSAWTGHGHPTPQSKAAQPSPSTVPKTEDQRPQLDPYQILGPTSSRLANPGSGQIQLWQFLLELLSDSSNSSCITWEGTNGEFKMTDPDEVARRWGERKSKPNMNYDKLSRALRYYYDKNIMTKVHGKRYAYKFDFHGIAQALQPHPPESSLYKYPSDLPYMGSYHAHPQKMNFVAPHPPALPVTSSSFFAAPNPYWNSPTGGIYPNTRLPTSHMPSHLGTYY
Conditions: protein: recombinant; tags: N-terminal GST; dsDNA, one strand shown. A digest of the protocol:
as §1

Assay [5] concerns the target ELF1 (Homo sapiens, UniProt P32519 1-619). The following applies: protein: recombinant; tags: N-terminal GST; dsDNA, one strand shown. A digest of the protocol: as §1
For assay [6], the target named is T5, EHF (Homo sapiens, UniProt Q9NZC4 1-300).
T5 sequence: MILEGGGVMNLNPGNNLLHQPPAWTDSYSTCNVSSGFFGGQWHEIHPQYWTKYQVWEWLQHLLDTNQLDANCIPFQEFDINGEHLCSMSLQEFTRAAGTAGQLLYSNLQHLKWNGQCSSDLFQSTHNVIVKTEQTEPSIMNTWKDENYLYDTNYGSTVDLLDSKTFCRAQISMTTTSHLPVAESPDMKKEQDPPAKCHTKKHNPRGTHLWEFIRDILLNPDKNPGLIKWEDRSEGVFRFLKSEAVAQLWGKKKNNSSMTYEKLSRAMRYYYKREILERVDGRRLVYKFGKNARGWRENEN
The following applies: protein: recombinant; tags: N-terminal GST; dsDNA, one strand shown. Summed up:
as §1

Assay [7] has as its target SPI1 (Homo sapiens, UniProt P17947 1-270). The following applies: protein: recombinant; tags: N-terminal GST; dsDNA, one strand shown. A digest of the protocol: as §1
Assay [8] has as its target SPIB (Homo sapiens, UniProt Q01892 1-262). Conditions: protein: recombinant; tags: N-terminal GST; dsDNA, one strand shown. A digest of the protocol: as §1
Assay [9] deals with T6, ELK3 (Homo sapiens, UniProt P41970 1-407).
T6 sequence: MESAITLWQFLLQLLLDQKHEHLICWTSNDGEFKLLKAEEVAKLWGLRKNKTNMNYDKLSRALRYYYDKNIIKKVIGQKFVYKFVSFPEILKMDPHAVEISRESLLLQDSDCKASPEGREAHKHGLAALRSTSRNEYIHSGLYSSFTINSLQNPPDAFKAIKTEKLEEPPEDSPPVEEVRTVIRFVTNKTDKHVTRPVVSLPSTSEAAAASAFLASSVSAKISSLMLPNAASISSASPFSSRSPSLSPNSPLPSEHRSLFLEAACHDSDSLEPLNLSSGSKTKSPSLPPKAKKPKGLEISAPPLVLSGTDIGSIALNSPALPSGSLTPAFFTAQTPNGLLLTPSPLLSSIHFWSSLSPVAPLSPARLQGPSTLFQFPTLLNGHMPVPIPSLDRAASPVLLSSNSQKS
Conditions: protein: recombinant; tags: N-terminal GST; dsDNA, one strand shown. A digest of the protocol:
as §1

Assay [10] deals with T7, FEV (Homo sapiens, UniProt Q99581 1-238).
T7 sequence: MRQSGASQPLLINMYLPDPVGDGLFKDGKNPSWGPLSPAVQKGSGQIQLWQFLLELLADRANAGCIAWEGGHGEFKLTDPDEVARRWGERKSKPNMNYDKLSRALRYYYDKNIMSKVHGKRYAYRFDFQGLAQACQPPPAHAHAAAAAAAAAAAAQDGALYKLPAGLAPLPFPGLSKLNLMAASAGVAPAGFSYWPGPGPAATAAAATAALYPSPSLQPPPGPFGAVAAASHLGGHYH
Conditions: protein: recombinant; tags: N-terminal GST; dsDNA, one strand shown. A digest of the protocol:
as §1

The target in assay [11] is ETV5 (Homo sapiens, UniProt P41161 1-510). Conditions: protein: recombinant; tags: N-terminal GST; dsDNA, one strand shown. A digest of the protocol: as §1
Sequence of ETV5 (P41161 whole entry): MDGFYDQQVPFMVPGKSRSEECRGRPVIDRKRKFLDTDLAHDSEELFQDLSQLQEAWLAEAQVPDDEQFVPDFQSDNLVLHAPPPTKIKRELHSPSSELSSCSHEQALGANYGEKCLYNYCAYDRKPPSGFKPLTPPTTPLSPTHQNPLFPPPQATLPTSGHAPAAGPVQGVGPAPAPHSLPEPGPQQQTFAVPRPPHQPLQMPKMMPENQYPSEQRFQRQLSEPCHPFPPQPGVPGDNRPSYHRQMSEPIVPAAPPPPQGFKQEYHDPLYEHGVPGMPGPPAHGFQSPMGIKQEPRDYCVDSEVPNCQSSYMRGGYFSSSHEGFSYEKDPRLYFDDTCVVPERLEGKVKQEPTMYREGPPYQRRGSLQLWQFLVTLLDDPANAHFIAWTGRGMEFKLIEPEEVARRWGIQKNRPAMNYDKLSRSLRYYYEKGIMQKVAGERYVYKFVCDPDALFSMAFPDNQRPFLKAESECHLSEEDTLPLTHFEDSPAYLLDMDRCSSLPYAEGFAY
For assay [12], the target named is HSF1 (Homo sapiens, UniProt Q00613 1-529). The following applies: protein: recombinant; tags: N-terminal GST; chain copies: 3; dsDNA, one strand shown. A digest of the protocol:
as §1

Assay [13] concerns the target T8, SPIC (Homo sapiens, UniProt Q8N5J4 1-248).
T8 sequence: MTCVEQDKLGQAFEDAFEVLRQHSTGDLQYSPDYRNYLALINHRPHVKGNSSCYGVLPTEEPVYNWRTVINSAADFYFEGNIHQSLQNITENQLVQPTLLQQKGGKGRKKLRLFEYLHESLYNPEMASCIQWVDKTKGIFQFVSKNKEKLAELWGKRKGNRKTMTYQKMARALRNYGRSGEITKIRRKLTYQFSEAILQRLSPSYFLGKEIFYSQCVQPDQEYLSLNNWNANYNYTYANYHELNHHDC
The following applies: protein: recombinant; tags: N-terminal GST; dsDNA, one strand shown. A digest of the protocol: as §1

Assay [14] deals with ELF4 (Homo sapiens, UniProt Q99607 1-663). Conditions: protein: recombinant; tags: N-terminal GST; dsDNA, one strand shown. Summed up: as §1
Sequence of ELF4 (Q99607 whole entry): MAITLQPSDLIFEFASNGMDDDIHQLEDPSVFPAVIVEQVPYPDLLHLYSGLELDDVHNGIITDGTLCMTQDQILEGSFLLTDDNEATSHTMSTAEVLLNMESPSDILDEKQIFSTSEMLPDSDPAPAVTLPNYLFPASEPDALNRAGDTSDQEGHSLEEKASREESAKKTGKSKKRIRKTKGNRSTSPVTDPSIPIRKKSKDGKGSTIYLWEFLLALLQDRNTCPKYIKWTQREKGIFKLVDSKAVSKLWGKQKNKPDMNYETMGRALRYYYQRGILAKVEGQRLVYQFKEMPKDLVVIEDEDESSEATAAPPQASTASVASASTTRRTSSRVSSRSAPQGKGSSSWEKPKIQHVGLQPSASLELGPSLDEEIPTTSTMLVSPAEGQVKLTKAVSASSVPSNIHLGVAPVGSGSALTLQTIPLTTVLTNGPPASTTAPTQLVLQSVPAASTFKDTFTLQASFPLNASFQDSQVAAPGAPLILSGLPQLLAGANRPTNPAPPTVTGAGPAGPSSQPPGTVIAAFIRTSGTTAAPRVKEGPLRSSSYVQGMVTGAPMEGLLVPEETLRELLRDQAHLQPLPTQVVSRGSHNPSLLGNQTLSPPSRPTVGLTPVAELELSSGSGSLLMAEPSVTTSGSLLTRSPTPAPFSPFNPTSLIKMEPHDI
For assay [15], the target named is T9, ELK4 (Homo sapiens, UniProt P28324-2 1-405).
T9 sequence: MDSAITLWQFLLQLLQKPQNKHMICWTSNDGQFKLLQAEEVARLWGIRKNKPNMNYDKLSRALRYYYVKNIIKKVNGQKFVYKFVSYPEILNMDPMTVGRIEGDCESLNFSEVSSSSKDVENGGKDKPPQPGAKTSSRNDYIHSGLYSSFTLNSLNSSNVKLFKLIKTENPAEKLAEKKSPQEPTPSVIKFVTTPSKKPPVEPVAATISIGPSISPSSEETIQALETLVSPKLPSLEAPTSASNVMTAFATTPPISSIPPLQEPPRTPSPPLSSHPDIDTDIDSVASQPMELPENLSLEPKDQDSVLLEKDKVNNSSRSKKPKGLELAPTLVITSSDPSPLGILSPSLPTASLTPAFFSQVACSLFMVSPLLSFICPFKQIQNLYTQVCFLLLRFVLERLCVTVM
The following applies: protein: recombinant; tags: N-terminal GST; dsDNA, one strand shown. A digest of the protocol:
as §1

In assay [16] the target is T10, ETV2 (Homo sapiens, UniProt O00321 1-342).
T10 sequence: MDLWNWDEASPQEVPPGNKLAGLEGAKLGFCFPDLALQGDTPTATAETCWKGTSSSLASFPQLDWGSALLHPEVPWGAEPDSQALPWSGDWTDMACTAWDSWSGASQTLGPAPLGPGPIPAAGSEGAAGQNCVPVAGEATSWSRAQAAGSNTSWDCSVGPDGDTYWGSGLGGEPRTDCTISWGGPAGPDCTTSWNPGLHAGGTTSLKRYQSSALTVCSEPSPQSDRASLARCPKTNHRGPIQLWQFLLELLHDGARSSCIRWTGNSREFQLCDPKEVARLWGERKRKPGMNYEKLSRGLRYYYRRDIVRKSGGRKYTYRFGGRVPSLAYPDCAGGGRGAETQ
Conditions: protein: recombinant; tags: N-terminal GST; dsDNA, one strand shown. A digest of the protocol:
as §1

In assay [17] the target is T11, ELF3 (Homo sapiens, UniProt P78545 1-371).
T11 sequence: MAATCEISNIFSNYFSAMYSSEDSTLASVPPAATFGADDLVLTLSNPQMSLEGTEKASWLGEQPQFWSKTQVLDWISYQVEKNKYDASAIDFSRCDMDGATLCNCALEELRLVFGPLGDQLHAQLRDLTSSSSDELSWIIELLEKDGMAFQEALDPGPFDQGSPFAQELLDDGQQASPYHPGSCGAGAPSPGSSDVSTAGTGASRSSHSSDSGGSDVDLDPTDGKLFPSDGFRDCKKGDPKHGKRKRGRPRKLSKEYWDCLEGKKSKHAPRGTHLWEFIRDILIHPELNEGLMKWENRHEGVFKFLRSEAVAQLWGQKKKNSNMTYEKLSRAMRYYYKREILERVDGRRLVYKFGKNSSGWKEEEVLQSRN
The following applies: protein: recombinant; tags: N-terminal GST; dsDNA, one strand shown. A digest of the protocol:
as §1

Assay [18] concerns the target ETV1 (Homo sapiens, UniProt P50549 1-477). Conditions: protein: recombinant; tags: N-terminal GST; dsDNA, one strand shown. Summed up:
as §1

Sequence of ETV1 (P50549 whole entry): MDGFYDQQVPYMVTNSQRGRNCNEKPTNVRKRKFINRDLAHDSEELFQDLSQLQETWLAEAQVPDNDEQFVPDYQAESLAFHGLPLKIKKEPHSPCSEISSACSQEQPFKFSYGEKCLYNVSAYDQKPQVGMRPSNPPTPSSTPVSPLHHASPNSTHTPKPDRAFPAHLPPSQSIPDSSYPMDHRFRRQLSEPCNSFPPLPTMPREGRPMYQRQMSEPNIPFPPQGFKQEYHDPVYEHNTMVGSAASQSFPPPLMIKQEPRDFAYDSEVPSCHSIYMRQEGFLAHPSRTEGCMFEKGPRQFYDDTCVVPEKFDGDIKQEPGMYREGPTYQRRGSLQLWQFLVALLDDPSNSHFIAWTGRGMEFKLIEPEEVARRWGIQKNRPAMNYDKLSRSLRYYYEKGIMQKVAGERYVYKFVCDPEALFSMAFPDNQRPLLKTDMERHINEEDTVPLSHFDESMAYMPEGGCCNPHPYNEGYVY
Sequence of HSF1 (Q00613 whole entry): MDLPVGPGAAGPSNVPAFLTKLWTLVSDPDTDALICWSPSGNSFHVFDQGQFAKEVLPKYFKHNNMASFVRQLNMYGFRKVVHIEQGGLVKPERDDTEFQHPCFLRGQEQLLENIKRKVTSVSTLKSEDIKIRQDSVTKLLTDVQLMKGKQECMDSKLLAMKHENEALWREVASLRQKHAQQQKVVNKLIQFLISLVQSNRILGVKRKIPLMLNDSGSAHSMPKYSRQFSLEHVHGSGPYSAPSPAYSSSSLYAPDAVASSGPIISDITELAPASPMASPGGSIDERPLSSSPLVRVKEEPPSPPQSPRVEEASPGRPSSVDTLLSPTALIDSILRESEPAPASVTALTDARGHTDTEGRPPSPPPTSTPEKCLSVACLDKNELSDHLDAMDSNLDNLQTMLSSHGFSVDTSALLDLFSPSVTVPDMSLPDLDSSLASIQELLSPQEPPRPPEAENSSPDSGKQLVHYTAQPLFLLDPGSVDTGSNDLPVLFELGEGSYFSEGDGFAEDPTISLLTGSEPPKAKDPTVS
Sequence of SPIB (Q01892 whole entry): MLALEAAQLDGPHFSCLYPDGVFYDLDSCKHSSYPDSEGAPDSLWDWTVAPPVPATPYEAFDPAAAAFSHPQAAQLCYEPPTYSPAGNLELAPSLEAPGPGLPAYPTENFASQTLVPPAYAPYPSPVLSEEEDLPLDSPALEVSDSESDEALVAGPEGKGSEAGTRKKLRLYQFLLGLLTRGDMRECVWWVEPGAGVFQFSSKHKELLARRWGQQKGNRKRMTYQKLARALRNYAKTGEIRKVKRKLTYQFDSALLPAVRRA
Sequence of ELF1 (P32519 whole entry): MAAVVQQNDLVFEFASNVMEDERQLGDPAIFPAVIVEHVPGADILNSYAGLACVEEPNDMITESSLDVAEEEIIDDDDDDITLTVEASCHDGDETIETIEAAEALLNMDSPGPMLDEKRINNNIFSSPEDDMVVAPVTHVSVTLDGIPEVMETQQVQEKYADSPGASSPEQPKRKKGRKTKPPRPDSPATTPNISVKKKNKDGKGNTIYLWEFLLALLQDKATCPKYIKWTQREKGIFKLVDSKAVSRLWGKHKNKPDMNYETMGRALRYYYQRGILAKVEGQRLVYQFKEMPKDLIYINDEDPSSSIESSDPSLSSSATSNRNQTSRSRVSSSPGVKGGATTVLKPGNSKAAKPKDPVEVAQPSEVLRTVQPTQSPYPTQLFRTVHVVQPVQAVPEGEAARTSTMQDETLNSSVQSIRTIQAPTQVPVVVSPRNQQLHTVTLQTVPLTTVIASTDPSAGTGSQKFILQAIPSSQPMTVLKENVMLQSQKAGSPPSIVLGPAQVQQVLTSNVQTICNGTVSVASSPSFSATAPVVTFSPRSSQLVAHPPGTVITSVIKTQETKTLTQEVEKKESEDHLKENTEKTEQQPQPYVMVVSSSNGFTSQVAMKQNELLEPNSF

Turning to TGCCCG, the binding signal in assay [1] was 1.16 fold enrichment (6-mer frequency, TF over GST control); in assay [2], 1.16 fold enrichment (6-mer frequency, TF over GST control); in [3], 1.24 fold enrichment (6-mer frequency, TF over GST control); in assay [4], 1.19 fold enrichment (6-mer frequency, TF over GST control); in assay [5], 1.2 fold enrichment (6-mer frequency, TF over GST control); in [6] it was 1.27 fold enrichment (6-mer frequency, TF over GST control). Also, the binding signal in [7] is 1.13 fold enrichment (6-mer frequency, TF over GST control); in assay [8], 1.14 fold enrichment (6-mer frequency, TF over GST control); in assay [9] it was 1.12 fold enrichment (6-mer frequency, TF over GST control); in assay [10] it was 1.27 fold enrichment (6-mer frequency, TF over GST control); in [11], 1.21 fold enrichment (6-mer frequency, TF over GST control); in assay [12] it was 1.01 fold enrichment (6-mer frequency, TF over GST control). For the same sequence, the binding signal in [13] is 1.34 fold enrichment (6-mer frequency, TF over GST control); in assay [14], 1.21 fold enrichment (6-mer frequency, TF over GST control); in [15], 1.16 fold enrichment (6-mer frequency, TF over GST control); in [16], 1.26 fold enrichment (6-mer frequency, TF over GST control); in [17], 1.32 fold enrichment (6-mer frequency, TF over GST control); in assay [18], 1.21 fold enrichment (6-mer frequency, TF over GST control).

For the origin of these results see PMC7862700, “An all-to-all approach to the identification of sequence-specific readers for epigenetic DNA modifications on cytosine”.
